Sampled rows, rich in hits. Any-hit rate of the full collection: about 4%.
KKLEB cytotox = cytotoxicity in KKLEB CF airway cells, primary screen, cytotoxicity control for CF NF-kB inhibitor project, cell-based, uHTS, fluorescence assay plates; KKLEB CF airway cells viability, ATPlite luminescence, overnight; active compounds read low; cells stimulated with P. aeruginosa culture filtrate; activity change (cytotoxicity), % at 5 µM; 0.36% of 360,000 active; AID 602141, 2011;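 active = corrected activity change at or below -50% at 5 µM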
CF NFkB block = inhibitors of PAF-induced NF-kB signaling, primary screen, cell-based, GFP fluorescence, uHTS; KKLEB NF-kB-GFP reporter, GFP fluorescence overnight; inhibition, % at 5 µM; 0.86% of 360,000 active; AID 588850, 2011;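 active = at least 50% inhibition at 5 µM, scaled per plate between neutral and stimulator controls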;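 note: PAF is a Pseudomonas aeruginosa culture filtrate used as stimulus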
TROY signal inh = inhibitors of TROY-driven NF-kB signaling, primary screen, Q293 LMP1-TROYcd cells, NF-kB luciferase, uHTS; Q293 LMP1-TROYcd NF-kB luciferase reporter, 4 h; inhibition, % at 10 µM; 0.98% of 360,000 active; AID 1347056, 2019;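 active = compounds whose plate-normalised and pattern-corrected inhibition of the luciferase reporter signal at the single screening dose is 50% or more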
Peg3 promoter = Peg3 promoter-driven luciferase inhibitors, primary screen, cell-based, HeLa, luciferase luminescence. HeLa PEG-Prom luciferase reporter, overnight. inhibition, % at 20 µM. 1.7% of 360,000 active;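 active = inhibition of at least 50% at 20 µM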
TWEAK Fn14 block = inhibitors of TWEAK-Fn14 signaling, primary screen, luciferase reporter cells, uHTS; TWEAK-stimulated Fn14 reporter cells, luciferase luminescence, 8 h; inhibition, % at 10 µM; 2% of 360,000 active; in the data active = inhibition above about 50%
HIF-2a inh = HIF-2a reporter inhibitors, primary screen, luminescence, 786-0 RCC cells; inhibition, % at 18.8 µM; 0.72% of 360,000 active; AID 624352, 2012; 786-0 RCC cells HIF-2a reporter, luciferase luminescence, overnight;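 active = inhibition of the luminescence signal of 40% or more relative to plate controls, in a single-dose primary screen at 18.75 µM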
A number is an active result; – = inactive; · = no result given.

SMILES	KKLEB cytotox	CF NFkB block	TROY signal inh	Peg3 promoter	TWEAK Fn14 block	HIF-2a inh
O=C1NCN(c2ccccc2)C12CCN(C(CCc1ccccc1)c1nnnn1Cc1ccccc1)CC2 (stereo not given)	–	–	–	59	–	–
CC12CC[C@H]3[C@@H](CCC4(O)C[C@H](O)CCC34/C=N/NC(=O)c3ccccc3O)C1(O)CCC2C1=CC(=O)OC1 (stereo not given in full)	–	–	–	80.5	–	–
CCNC(=O)[C@H]1O[C@@H](n2cnc3c(N)ncnc32)[C@H](O)[C@@H]1O	–	–	–	–	–	–
COc1ccccc1NP1(=O)OCC(C)([N+](=O)[O-])CO1 (stereo not given)	–	–	–	–	–	–
COc1cc(C)c(CNCCc2c[nH]c3ccccc23)cc1C	–	–	–	95.5	–	–
COC1=C(C)C(=O)C2=C(C1=O)C(CO)N1C(C#N)C3CC4C(C1C2N1CCOC41)N3C (stereo not given)	–	88.0	–	94.8	–	–
CCn1c(NN=O)nc2ccccc21	–	–	–	–	–	–
CCn1c(O)c(N=Nc2ccc(S(=O)(=O)N3CCOCC3)cc2)c(=O)n(CC)c1=S	–	–	–	–	57.0	–
COc1ccccc1OCC(=O)Nc1ccc(Cl)cc1C(=O)c1ccccc1	–	–	–	–	107	–
N=C1c2ccccc2CN1c1cccc([N+](=O)[O-])c1	–	–	–	–	–	–
CCCCCCCCN=Cc1c(O)[nH]c(=O)[nH]c1=O	–	–	–	–	–	–
COc1ccccc1/C=C1\C(=O)NC(=S)N(c2ccccc2)C1=O	–	–	–	–	–	–
CN(C)CCSCc1nnc2n1-c1ccc(Cl)cc1C(c1ccccc1Cl)=NC2	–	–	–	–	–	–
O=C(COc1ccccc1)c1cn(Cc2ccccc2)c2ccccc12	–	–	–	–	–	–
CCCCn1c(=O)c(C(=O)NCc2ccc(Cl)cc2)c(O)c2ccccc21	–	–	–	–	–	–
CC(=NCc1ccco1)c1c(O)n(-c2ccc(C)cc2)c(=O)[nH]c1=O	–	–	–	–	–	–
O=C1NC(=O)C(=Cc2cn(CCOc3ccc4c(c3)OCO4)c3ccccc23)C(=O)N1	–	–	–	64	–	–
COC1C(O)C(C)OC(OC2CCC3(C)C(CCC4C3C(O)CC3(C)C(C5=CC(=O)OC5)CCC43O)C2)C1O (stereo not given)	–	86	55	100	86	74
COc1ccc(CN2Cc3cc(N4CCOCC4)ccc3-n3nncc3C2)cc1	–	–	–	–	–	–
c1ccc2c(c1)[IH]c1ccccc1-2	–	–	–	96.0	–	51.8
O=c1[nH]c2ccccc2n1C1CCN(C(c2nnnn2Cc2ccccc2)C2CC2)CC1 (stereo not given)	-79	86	–	76	–	–
CC(=O)NC(C)Cc1ccccc1 (stereo not given)	–	–	·	–	81	–
COC(=O)c1c(C)n(Cc2ccc3c(c2)OCO3)c2ccc(O)cc12	–	–	–	–	53	–
O=[N+]([O-])c1ccc(Cl)c([N+](=O)[O-])c1	–	58	–	58	–	–
S=P(N1CCCCCC1)(N1CC1)N1CC1	–	–	–	–	–	–
SMILES	KKLEB cytotox	CF NFkB block	TROY signal inh	Peg3 promoter	TWEAK Fn14 block	HIF-2a inh
N#Cc1cn(C2OC(CO)C(O)C2O)c2ncnc(N)c12 (stereo not given)	–	96	52	96	72	–
COc1ccc(CC2C(=O)N(c3ccccc3)C(=O)N(c3ccccc3)C2=O)c(OC)c1	–	–	–	–	–	–
CN(CCc1nnc(N)s1)[N+](=O)[O-]	–	–	–	–	–	–
CN(C)c1ccc(C=C2C(=O)NC(=S)NC2=O)cc1	–	–	–	89	–	–
CC(C)Oc1ccc(CCN)cc1Cl	–	–	–	–	–	–
CCOC(=O)[C@]12Cc3cc(Cl)ccc3[C@H]1N(C)C(=O)c1ccccc12	·	·	–	·	–	–
CN(C)c1ccc(C=C2C(=O)NC(=O)NC2=O)cc1	–	–	–	–	–	–
COC(=O)[C@@H]1N=C(c2ccc(OC)cc2)O[C@]12C(=O)N(Cc1ccccc1)c1ccccc12	·	·	–	·	–	–
O=C(CCC(=O)N1CCC2(CC1)OCCO2)Nc1nnc(C2CCCCC2)s1	–	–	–	–	–	–
CC1CCCCN1CC(=O)c1ccc2cc[nH]c2c1 (stereo not given)	–	–	–	–	–	–
Nc1ccccc1C(=O)OCC(=O)N1CCc2ccccc21	–	–	–	–	–	–
NC(N)=N/N=C/c1ccc(N(c2ccccc2)c2ccccc2)cc1	–	–	69	105	–	95
COC1C(OC(=O)c2ccc(C)[nH]2)C(O)C(Oc2ccc3c(O)c(NC(=O)c4ccc(O)c(CC=C(C)C)c4)c(=O)oc3c2Cl)OC1(C)C (stereo not given)	–	–	55	–	–	–
COc1ccc(-n2nnnc2C(C2CC2)N2CCC3(CC2)C(=O)NCN3c2ccccc2)cc1 (stereo not given)	–	–	–	–	–	–
COc1cc2c(c(OC)c1OC)-c1ccc(O)c(=O)cc1C(NC(C)=O)CC2 (stereo not given)	–	54	–	–	–	–

Screening results from PubChem BioAssay.
